This note sets out measurements from the supplement of paper PMC6555819.

The test system of the assay is VDR:RXRa (NR concentration 270 nM, RXRa partner concentration 90 nM). The experiment in a line: PBM binding z-score (relative to random genomic background probes); higher = stronger binding; sequences stand for … in GC…GCGATTGACAGCGTAGAATGAAGG
How it is done:
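Protein-binding microarray (Agilent 4x180K custom design, double-stranded 60-nt probes: 5' GC cap, 34-nt variable region, 24-nt constant primer region; full probe sequence given). Purified or IVT nuclear receptor:RXRα heterodimers (3:1 NR:RXRα, mostly 270:90 nM) or homodimers were incubated for 1 h in PBS with 2% milk and no ligand, then detected with Alexa488 antibodies. Fluorescence from o1-orientation probes (~5 replicates averaged) was converted to z-scores against 500 random hg19 background probes. Variable regions are seed direct-repeat (DR0–DR5) sites, all their single-nucleotide variants and half-site ablations.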
AGAATGAGGTTACCAAAGCTCAGGGAAACGCTTG showed a PBM binding z-score of 0.99.

In turn, CAAACTAGGTCAAGAGGCCAAAGTCCGCTTCCCG returned a PBM binding z-score of 2.16.

Consider ATCGAAAGGTCGACGAGCTGAGTATACACCGTTT, for which the PBM binding z-score came out at 2.15.

For ATATGTAGGTTAAGGATCATTCAGGTTGGTTCGC, the PBM binding z-score was 1.45.

CAAACTAGGTCAAAGGCCAAAGTCGAGCCAACCA registered a PBM binding z-score of 2.6.

Turning to GCAGACAGGTGAAACACAGGTAACTCAGGGTGGC, the PBM binding z-score is -0.244.

GCTAGCAGGCCAGTTGGGTCACTCAATGACGGGC displayed a PBM binding z-score of -0.00125.

With CCTACTGGGCCAAGGTCCTTGATCAGTCAAAGCA, the PBM binding z-score was -0.657.

In turn, TATCCTAGGTCATTGGGCCAGTATAGTACGCATC displayed a PBM binding z-score of 3.04.

For CCGACTGGGGCAGCAAGGTTACCATACCATCCGG, the PBM binding z-score was determined as 1.25.

On to ATCTCTAGGTAAAAGTTCAGAGAATCCCGAGGAT, for which the PBM binding z-score was 1.43.

The sequence ATGTCTAGGTAAGACTCAGTTCAGTGAAGAACGC gave a PBM binding z-score of 0.683.

As to TCTAGCAGGCCAGAGGGTTACTCAAGAGGTACGG, the PBM binding z-score is -0.176.

Regarding ACTAGGAGGCCAAGTTTGGGTCACTCAAACAAAG, the PBM binding z-score turned out to be 1.08.

GCTATTAGTTGAAACGGCAACCGAATGATTCTCG showed a PBM binding z-score of -0.413.

For the sequence CAAACTAGGTAAAAGGTCAAAGTCGAGCCAACCA, the PBM binding z-score came out at 4.86.

Consider GCTAGTTGGTCAGTAAAAGGACACACACCGGTCG, for which the PBM binding z-score was -0.213.

For GAAACGAGGGCAAGTTGATAGCAGAGTTTGATGG, the PBM binding z-score was found to be 1.51.

GCGACTGGGGCAGCAGCAGGTTACCATAACTTAA: the PBM binding z-score is -0.465.

TCTAGTTGGTCGAAGGTCACACACTCGAAATGCG came in with a PBM binding z-score of 3.37.

CGTCCAAGGTCAATGCTAGGTCAGTGAAAGCATT: the PBM binding z-score amounted to 4.81.

The sequence TCGAGTAGGTTAGGGGCATTCAGAATGGCGTCGA yielded a PBM binding z-score of 0.508.

Sequence TCTAGCAGGCCAGATGGTCACTCAAGAGGTACGG showed a PBM binding z-score of -0.443.

CATACTGGGCCAAAGGTCATTGATTCCAATGCTC registered a PBM binding z-score of 5.1.

On to CCTACTGGGCCGCGAAAGGTCATTGATTCAGTGA, for which the PBM binding z-score is 3.74.

Sequence TCTCGGAGGACACGAAAGGTCAGAGCTCGACATC gave a PBM binding z-score of 3.28.

As to CGTCAAAATTCAACTAAGGTAACGTAAAGCACGC, the PBM binding z-score is 0.298.

Sequence ATCTCTAGGGAAGACTCAGTTCAGTGAAGAACGC returned a PBM binding z-score of 0.408.

With AGAACGAGGGCACGCTAAGTTGATAGCAGAGTAG, the PBM binding z-score was found to be 1.65.

On to TCGAGTAGGGTACCAATGGGGCATTCAGCTTTCT, for which the PBM binding z-score was -0.337.

Consider CCTCGGAGGACAACAGGAGGTCAGAACTGCCAGA, for which the PBM binding z-score came to 1.67.

Regarding TCTTGTAGATCAAAAGAGGTTAAGAAAGTGCGCT, the PBM binding z-score came to 1.72.

Consider ATCTCTAGGTAACAAGCTCAGTGAAAGAGAGGAC, for which the PBM binding z-score came out at 0.159.

The sequence TAGCCTAGGTCATGGGCCAGTACACCACGCGAAC showed a PBM binding z-score of 2.38.

CGTCCAAGTTCAATGCTAGGTCAGTGAAAGCATT came in with a PBM binding z-score of 4.26.

Sequence TTACCAAGGTGAGCTGAGTTCGTTGATCCAACTC had a PBM binding z-score of 4.86.

On to TAGCCTAGGGCATGCGGGCCAGTATAGTGTCGGC, for which the PBM binding z-score was -0.814.

AGAACGAGGGCACGCTGAGTCGATAGCAGAGTAG: the PBM binding z-score came out at 0.908.

Consider CCTGGCAGGCCAATCTGGGTCACTCAAGGCTTGA, for which the PBM binding z-score came out at 0.406.

Regarding CCTTACGGGTTACTGACAGGTTATAGCATTTGGA, the PBM binding z-score was determined as 0.637.
